Autofluor 339 = intrinsic fluorescence of library compounds, ex339/em460 – biochemical, MLSMR library, data from DPM-DC assay, artefact control, profiling panel; 65,000 tested, 5.5% active; fluorescence fold increase at 10 µM; compound autofluorescence, ex339/em460 nm, NADH buffer; stronger effect = higher value; 1 = no-compound wells, NADH background;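 active means at 10 µM, mean starting fluorescence two-fold or more over control wells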;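 further: signal is the first read of a kinetic run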
DPM-DC inhibit = blocks S. pneumoniae diphosphomevalonate decarboxylase. purified DPM-DC, PK/LDH coupled NADH fluorescence. calls only at 10 µM. 65,000 tested, 0.49% active. AID 556;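 active means the 320 compounds with the highest percent inhibition in the single-dose primary screen, excluding strongly autofluorescent ones, cut at about 32% in these data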;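 further: kinetic rate of NADH fluorescence loss reporting ADP formed by the decarboxylase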
A340 absorber = compounds absorbing at 340 nm; 65,000 tested, under 10 active; compound absorbance at 340 nm, fold over control; fold change at 10 µM;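 active means at 10 µM dose, initial 340 nm absorbance at least 2 fold that of control wells; inactive means change under 2 fold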;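 further: initial absorbance extrapolated from kinetic A340 decline of NADH oxidation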
NADH coupling = blocks coupling enzymes of NAD/NADH assays. coupled PK/LDH NADH assays, four targets. IC50, µM (series often up to 10 µM), for inactives: at the highest dose inhibition. 65,000 tested, 0.02% active. AID 774;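 active means single-dose screening hits from any of four coupled enzyme assays that gave an IC50 when retested across doses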;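 further: the DPM-DC format reads NADH fluorescence rather than 340 nm absorbance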
Spn MK inh = blocks S. pneumoniae mevalonate kinase; purified MK, PK/LDH-coupled NADH absorbance 340 nm; 65,000 tested, 0.48% active; inhibition, % at 10 µM;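 active means ranked among the strongest by inhibition in the single 10 µM screen, a fixed top-ranked set picked for dose follow-up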
Spn PMK inh = blocks S. pneumoniae phosphomevalonate kinase | purified PMK, PK/LDH-coupled NADH absorbance 340 nm | 65,000 tested, 0.49% active | AID 539 | inhibition, % at 10 µM;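 active means top-ranked compounds by inhibition in the single 10 µM screen, taking a fixed number of the strongest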;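 further: 0% = full reaction with DMSO carrier and 100% = background rate without enzyme reaction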
Starred values were filed as active, the others as inactive; i = inactive; x = no result given; + = active, no number; [ ] = another dose, or the depositor's remark. Compounds with a hit are over-represented: about 6.8% of the library has one in this group of screens.

SMILES | Autofluor 339 | DPM-DC inhibit | A340 absorber | NADH coupling | Spn MK inh | Spn PMK inh
CNC(=O)c1sc2nc(-c3ccc(OC)cc3)cn2c1C | 1.1 | i | 1.1 | 4% | 0 | 11
Cc1cc(F)ccc1S(=O)(=O)Nc1ccccc1C(=O)Nc1ccc2[nH]c(=O)[nH]c2c1 | 1.2 | i | 1.1 | 5% | 10 | 4
COc1ccc(S(=O)(=O)N2CCN(S(=O)(=O)c3ccc4c(c3)OCCO4)CC2)cc1C | 1 | i | 0.97 | 3% | 9 | 16
c1ccc(Cn2c(-c3cccs3)nc3nc4ccccc4nc32)cc1 | 3.7* | x | 1 | 7% | 9 | 5
O=C(NC1CCCC1)c1ccc2nc[nH]c2c1 | 1.1 | i | 1 | 4% | 11 | 11
CCc1cc2c(CN3CCN(C)CC3)cc(=O)oc2cc1O | 3.8* | x | 1.1 | 8% | 9 | 6
CC1Cn2c(nnc2-c2cc3ccccc3cc2O)S1 (centres undefined) | 2.9* | i | 1 | 11% | 4 | 9
CCOC(=O)C(NC(C)=O)(Nc1ccc(S(=O)(=O)Nc2cc(C)nc(C)n2)cc1)C(F)(F)F (centres undefined) | 1.1 | i | 1 | 3% | 9 | 0
O=C(Nc1ccccc1)c1ccc2nc(-c3ccco3)c(-c3ccco3)nc2c1 | 2.6* | i | 1.1 | 10% | 16 | 4
CCOC(=O)C1CCN(C(=O)COC(=O)COc2ccccc2OC)CC1 | 1.1 | i | 0.99 | 6% | 3 | 15
Cc1nc2c(C(=O)O)cnn2c(C)c1Cc1ccccc1F | 1.6 | i | 1 | 13% | 1 | 19
CCN1CCCC1Cn1cnc2c([nH]c3ccc(C)cc32)c1=O (centres undefined) | 2.3* | x | 1 | 6% | 9 | 2
CN(C)c1ccc(CN(C)C2CCCCC2)cc1 | 1.1 | i | 1.1 | 11% | 16 | 18
N#Cc1nc(-c2ccco2)oc1N1CCc2ccccc2C1 | 3.8* | x | 1.1 | 8% | 8 | 8
Cc1ccc(C)c(-c2nc3ccc(N)cc3[nH]2)c1 | 3* | x | 1 | 8% | 6 | 12
Cc1nc2c(-c3ccccc3)c(C)nn2c(C)c1CCC(=O)NCc1ccco1 | 1 | i | 0.99 | 4% | 8 | 8
COC(=O)c1[nH]c2ccc(C)cc2c1NC(=O)CCN1CCN(Cc2ccc3c(c2)OCO3)CC1 | 2.3* | i | 1 | 8% | 12 | 2
COC(=O)c1[nH]c2ccccc2c1NC(=O)Oc1ccccc1 | 2.3* | i | 1.1 | 10% | 7 | 5
C=CCNC(=O)C(C#N)c1nc2ccccc2nc1N1CCCCCC1 (centres undefined) | 2.3* | x | 1 | 0% | 0 | 0
CCOc1ccccc1NC(=O)CCN1CCN(S(=O)(=O)c2ccc(Br)cc2)CC1 | 0.99 | i | 0.99 | 2% | 7 | 7
CCc1ccc2[nH]c(=O)c(CN(CCN3CCCC3)C(=O)NC3CCCCC3)cc2c1 | 1.6 | i | 0.98 | 6% | 0 | 16
COC(=O)C1=C(C)NC(C)=C(C(=O)OC)C1c1ccccc1[N+](=O)[O-] | 0.57 | i | 0.98 | 4% | 4 | 7
CCc1cc2c(CN3CCN(CCO)CC3)cc(=O)oc2cc1O | 2.9* | x | 1 | 6% | 6 | 9
Cc1ccc(S(=O)(=O)c2c(N)n(NC(=O)C3CC3)c3nc4ccccc4nc23)cc1 | 3.8* | x | 1.1 | 14% | 12 | 15
O=C(O)C1CSC(CCc2ccccc2)N1 (centres undefined) | 1.1 | i | 1 | 3% | 2 | 6
SMILES | Autofluor 339 | DPM-DC inhibit | A340 absorber | NADH coupling | Spn MK inh | Spn PMK inh
O=c1c2c(nc3n1CCCCC3)-c1ccccc1CC21CCCC1 | 1 | i | 1 | 7% | 12 | 8
CCCCn1nnnc1NCc1cccc(OC)c1OC | 1.1 | i | 1 | 1% | 3 | 0
O=C(Cc1ccccc1)N1CCCC1c1ccccc1 (centres undefined) | 1.1 | i | 1.1 | 0% | 0 | 0
CCCc1cc(=O)oc2cc(C)c(CN3CCCC3)c(O)c12 | 1.2 | i | 1.1 | 2% | 6 | 1
CCc1cc2c(NCC3CCCO3)ncnc2s1 (centres undefined) | 1.1 | i | 1 | 5% | 11 | 4
CCOC(=O)C1=C(CSc2nc(C)ccc2C#N)OC(N)=C(C#N)C1c1cccc(OC)c1OC (centres undefined) | 1.4 | i | 1 | 8% | 9 | 14
CCc1cc2c(=O)c(-c3nc4ccccc4n3C)coc2c(CN2CCOCC2)c1O | 1.3 | i | 1.2 | 12% | 1 | 6
Cc1ccc(C(=O)Nc2c3c(nn2C(C)(C)C)CS(=O)(=O)C3)cc1C | 1.1 | i | 1 | 6% | 2 | 15
COc1ccc2cc3cc(C(=O)NCC4COc5ccccc5O4)oc3nc2c1 (centres undefined) | 5* | x | 1 | 5% | 0 | 10
COc1cccc(CC(NC(C)=O)C(=O)NC2CCN(c3nc(C)cc(C)c3C#N)CC2)c1OC (centres undefined) | 3* | i | 1.1 | 17% | 9 | 12
CC1Cc2ccccc2C(=O)N1 (centres undefined) | 1.1 | i | 1 | 8% | 10 | 11
COc1cccc(CN2CCN(C(=O)c3cccc(F)c3)CC2)c1 | 1 | i | 1.1 | 17% | 51* | 0
OC(C#Cc1ccccn1)c1cccs1 (centres undefined) | 0.9 | i | 0.98 | 14% | 12 | 16
COC(=O)CSc1nc2cc(OC)ccc2cc1C#N | 2.3* | i | 1.1 | 7% | 4 | 2
COc1ccc(NC(=O)c2cc(-c3ccccc3OC)on2)cc1 | 1.1 | i | 1 | 20% | 48* | 11
CC(C)CCNC(=O)CN(C(=O)CCC(=O)Nc1ccccn1)c1ccc2c(c1)OCO2 | 1.1 | i | 0.97 | 6% | 8 | 10
CCOC(=O)N1CCC(NC(=O)c2ccc3c(c2)sc2nc(-c4ccccc4)cn23)CC1 | 2* | i | 0.98 | 8% | 12 | 11
CCC(C)NC(=O)c1cnn2c(C)c3c(nc12)CCCC3 (centres undefined) | 4.9* | x | 1 | 11% | 0 | 21
Cc1nn(CCC(=O)O)c2nc(-c3cccnc3)cc(C(F)(F)F)c12 | 4.9* | x | 1.1 | 5% | 5 | 5
Cc1cc(NC(=O)CSc2nnc3c(C)cc4cc5c(cc4n23)OCO5)no1 | 1.7 | i | 1 | 9% | 9 | 11
COc1ccc2[nH]c(=O)c(CN(C(=O)c3ccccn3)c3ccccc3)cc2c1 | 3.4* | x | 1.1 | 12% | 13 | 10
CCCOc1ccccc1C1C(C(=O)OC)=CN(C(C)C)C=C1C(=O)OC | 3.9* | x | 1.1 | 8% | 9 | 7

Bioassay records: PubChem, SRMLSC
